Compound activity (PubChem BioAssay)
Only some compounds are listed: those with a hit (about 19% of all), similar ones and a draw of the others.
IL1B secr inh = inflammasome signaling inhibition, IL-1 beta readout | THP-1 LPS/ATP IL-1B secretion, AlphaLISA, 16 h; stronger effect = lower value | activity change, % at 57.5 µM | 4.7% of 360,000 active | AID 743279; in the data active means activity change below about -50%; inconclusive means mostly about -30% to -49%; further: on the % scale 0 is the no-effect control and ±100 the full control effect
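Secreted IL-1B measured by AlphaLISA bead assay after 16 h compound exposure of THP-1 cells; compounds (final up to 57.5 uM) added 1 h before LPS (250 ng/mL) and ATP (1.25 mM) stimulation; lower signal means less secretion.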
DT40 TDP1 CPT = DT40-hTDP1 cell growth loss with CPT | Potency, µM (highest dose often 46.2 µM), without a hit: top-dose activity change, negative = growth inhibition, most hits filed as inhibitors | 12% of 420,000 active | chicken DT40 Tdp1-/-;hTDP1 cells + 20 nM CPT, ATP luminescence, 48 h; further: potency means the concentration at half of the fitted maximal effect; on the % scale 0 is the no-effect control and ±100 the full control effect; nearly all actives have a fitted effect of over 55% in size
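Chicken DT40 Tdp1-/- cells complemented with human TDP1, 400 cells/well, exposed to compounds plus 20 nM camptothecin for at least 48 h at 37 C; viability read as ATP content by CellTiter-Glo luminescence.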
DT40 TDP1 no CPT = qHTS for Inhibitors of human tyrosyl-DNA phosphodiesterase 1 (TDP1): qHTS in cells in absence of CPT. DT40 Tdp1-/- hTDP1 cells, no CPT, ATP luminescence, 48 h. Potency, µM (doses to about 46.2 µM), inactives show at the top dose activity change, negative = growth inhibition, hits mostly inhibitors. 15% of 420,000 active. AID 686978, 2013; further: potency means the concentration at half of the fitted maximal effect; on the % scale 0 is the no-effect control and ±100 the full control effect; nearly all actives have a fitted effect of over 55% in size
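Camptothecin absent (DMSO only). Human TDP1-complemented DT40 knockout cells, 400 cells/well, 37 °C for minimum 48 hr; ATP measured via CellTiter-Glo, 30 min dark incubation, luminescence.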
MCF10A rerep = induces DNA re-replication in MCF 10a normal breast cells; MCF 10A DNA re-replication, Hoechst nuclear intensity, 48 h; Potency, µM (highest dose often 46.1 µM), for inactives: top-dose activity, positive = re-replication, most hits filed as activators; 2.9% of 350,000 active; further: potency means the concentration at half of the fitted maximal effect; % of control where 0% means no effect; nearly all actives have a fitted effect of over 50% in size
SW480 rereplic = inducers of DNA re-replication in SW480 colon cancer cells. SW480 DNA re-replication, Hoechst DNA content imaging, 48 h. 1.8% of 340,000 active. Potency, µM (top dose mostly 46.1 µM), without a hit: at the top dose re-replication activation, hits mostly activators; further: potency means the concentration at half of the fitted maximal effect; % of control where 0% means no effect; nearly all actives have a fitted effect of over 55% in size
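250 cells/well; 23 nL cpd via pin tool; 48 hr, 37 C, 5% CO2; Hoechst 40 min; imager read of total nuclear intensity, ex 405/em 500-530 nm.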
Chronic BCR inh = chronic active BCR signaling inhibition; AID 493014; ABC-DLBCL IkBa-CBG/CBR reporter, luminescence ratio, 4 h; Potency, µM (series often up to 46.1 µM), for inactives: top-dose activity change, negative = inhibition, actives largely listed as inhibitors; 0.05% of 340,000 active; active means well fitted inhibition curve with a large enough effect in the signal ratio, with a control signal flat, not every such curve was filed as active; inconclusive means small, poorly fitted or top-dose-only effect, or effect the other way, or a change in a side signal; the % refers to the signal ratio;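 further: potency means the concentration at half of the fitted maximal effect; plate controls were basal doxycycline-induced cells for no effect and cells given 10 µM MG132 for full effect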
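Concentration-response series (up to 46 uM) were applied to TMD8 dual-reporter cells for 4 h at 37C with doxycycline. Green/red ratio, after filter-overlap correction, defined %Activity; red signal alone was normalised to basal cells and zero luminescence.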
* marks the source's active call; other numbers are inactive results; ? = inconclusive; / = no result given; [ ] = remark or other dose. Unless noted, the call rests on the fitted dose curve; in most records, active means well fitted curve in the direction sought with a large enough effect; inconclusive means small, poorly fitted or top-dose-only effect, or another doubt; inactive means no such curve, though single readings can be large; an effect the other way counts as inactive or inconclusive.

SMILES	IL1B secr inh	DT40 TDP1 CPT	DT40 TDP1 no CPT	MCF10A rerep	SW480 rereplic	Chronic BCR inh
CCOc1ccc(NC(=O)C2CCN(S(=O)(=O)c3cccs3)CC2)cc1	-58*	-16%	?	8%	-8%	7%
Cc1ccnc(NC(=O)c2c(O)c3ccccc3n(C)c2=O)c1	/	/	/	/	/	0%
CCC(=O)Nc1cccc(-c2nnc(-c3ccccc3)o2)c1	?	21µM*	21µM*	-4%	-4%	/
CCN(c1ccccc1)S(=O)(=O)c1c(C)nc2scc(C)n2c1=O	/	3%	-18%	/	/	/
Cc1ccc(C)c(CN2C(=O)c3ccccc3S(=O)(=O)c3ccc(C(=O)NCc4ccccc4)cc32)c1	/	20%	-17%	/	/	/
COc1cc(CN2C[C@@H](CO)O[C@@H](n3cnc4c(N5CCN(C)CC5)ncnc43)C2)cc(OC)c1OC	14	-20%	-14%	/	/	/
O=C(c1ccc([N+](=O)[O-])s1)N1CCN(c2ncccn2)CC1	15	21µM*	?	/	/	/
COC(=O)c1c(NC(=O)COC(=O)c2ccc(O)cc2)sc2c1CCCCC2	-79*	?	29µM*	13µM*	?	-3%
Cn1c(-c2c(N)n(CCCc3ccccc3)c3nc4ccccc4nc23)nc2ccccc21	?	?	?	?	16µM*	?
O=C(CSc1ncn(-c2ccccc2)n1)c1cccs1	-52*	?	-15%	4%	-13%	?
CN(CC(=O)Nc1ccc(Cl)cc1)C(=O)CCc1nc2sc3c(c2c(=O)[nH]1)CCCC3	45	?	?	18µM*	?	6%
CCOc1ccccc1NCc1nnc2n1CCCCC2	/	-1%	-8%	/	/	/
CSC1=C(C#N)C(c2ccc(Cl)cc2)C2=C(CC(C)(C)CC2=O)N1 (stereo not drawn)	-3	0.92µM*	0.92µM*	?	21%	-1%
COc1ccc(Cl)cc1NS(=O)(=O)c1ccc2c(c1)NC(=O)CC(=O)N2	/	-27%	-2%	/	/	/
Cc1cccc(C(=O)CC(=O)c2cc(Cl)ccc2O)c1	75	3.3µM*	4.1µM*	?	17%	21%
Cc1cc(C(=O)N2CCN(c3cccc(Cl)c3)CC2)c2c(C)nn(-c3ccccc3Cl)c2n1	/	?	29µM*	/	/	/
COc1cccc(N2C(=O)C3CCCN3C2=S)c1 (stereo not drawn)	-13	-21%	?	?	?	0%
COc1ccc(N2CCC(CNC(=S)Nc3cccc(C)c3)C2)cc1 (stereo not drawn)	-77*	?	?	-1%	-8%	-4%
CC#CCC(C)[C@H](O)/C=C/[C@@H]1[C@H]2C/C(=C/CCCC(=O)O)C[C@H]2C[C@H]1O (stereo partly drawn)	/	15%	-2%	/	/	/
CCN(Cc1ccccc1)c1ccc(/C=N/N=C(N)N)cc1	-100*	10µM*	13µM*	?	?	?
CC(=O)N1CCN(C(=S)NCCc2ccccc2)CC1	6	-14%	-21%	-10%	1%	3%
COc1ccc(NC(=O)CSc2nc(-c3ccc(OC)c(OC)c3)[nH]c2-c2ccc(C)cc2)cc1	/	5.8µM*	?	/	/	/
O=C(Nc1ccccc1)/C(=C\c1ccc2c(c1)OCO2)NC(=O)c1ccco1	3	-26%	-4%	9.2µM*	?	-9%
COc1cc(NS(=O)(=O)c2ccc(NC(=O)C3CCCO3)cc2)nc(OC)n1 (stereo not drawn)	25	9%	1%	-14%	-3%	19%
O=C(CNC(=O)c1ccco1)OCc1ccccc1F	-10	13%	0%	3%	6%	?
SMILES	IL1B secr inh	DT40 TDP1 CPT	DT40 TDP1 no CPT	MCF10A rerep	SW480 rereplic	Chronic BCR inh
Clc1ccc2c(N3CCCC3)ccnc2c1	-7	?	?	-3%	1%	-1%
N#Cc1c(N)n(CCc2ccc(F)cc2)c2nc3ccccc3nc12	-57*	?	?	?	15µM*	?
O=C(Nc1ccc(Cl)cc1)C1Cc2c(-c3ccccc3)ccnc2O1 (stereo not drawn)	-79*	?	?	/	/	/
COc1ccc(/C=N/NC(=O)c2cccnc2)c2ccccc12	71	1%	-26%	5%	-3%	-20%
NS(=O)(=O)c1ccc(N=Nc2c(=O)[nH]n3c(=O)c4c([nH]c23)CCCC4)cc1	40	-6%	-16%	-8%	-5%	?
CC1CC(C)CN(C(=O)/C(=C\c2ccccc2)c2ccccc2)C1 (stereo not drawn)	?	16µM*	13µM*	21µM*	-23%	-1%
Nc1c(C(=O)NCC2CCCO2)c2nc3ccccc3nc2n1/N=C/c1ccncc1 (stereo not drawn)	0	8.2µM*	1.6µM*	25%	-3%	/
N=C(N)SCCc1cccc(CCSC(=N)N)c1	-20	16µM*	16µM*	-17%	-5%	/
COc1ccc(CN2CCC(n3cc(C(=O)N4CCCCC4)nn3)CC2)c(OC)c1	/	2%[9.04 µM]	-23%	/	/	/
CN(CC(=O)Nc1cccc(S(=O)(=O)NC2=NCCC2)c1)Cc1cccc(F)c1	-13	1%	-14%	-7%	4%	-1%
COc1cccc(/C=N/NC(=S)NCCc2ccccc2)c1	34	?	?	?	15%	8%
CCOC(=O)/C=c1\s/c(=C\c2ccc3cc(OC)ccc3c2)c(=O)n1CC(=O)NCC1CCCO1 (stereo not drawn)	-7	9.2µM*	6.5µM*	12µM*	25%	-7%
COCCCn1c(=O)c2ccccc2n(CC(=O)N2CCCc3ccccc32)c1=O	7	26µM*	?	-16%	9%	3%
O=C(c1ccccc1Br)N(Cc1ccccc1F)C1CCS(=O)(=O)C1 (stereo not drawn)	/	-28%	?	/	/	/
O=C1CCC[C@@H]2Cc3nc4ccc(O)cc4cc3[C@@H]3CCN1[C@H]23	5	10%	4%	-4%	-55%	/
Cc1ccc(S(=O)(=O)c2c(N)n(NC(=O)c3ccco3)c3nc4ccccc4nc23)cc1	-24	-1%	7%	6%	1%	?
